Experimental findings from PubChem BioAssay (EPA / NIEHS) are described below.

Records with an inconclusive call do not appear. The source made the active and inactive calls. The calls were made as follows, unless noted: active = hit-call score of the fitted dose curve at least 0.9, where 1 is the maximum; inactive = score below 0.9.

Broadly, the AC50 is the midpoint of the concentration-response curve, whichever way the signal moves.

Sequence of Transcriptional activator Myb (Homo sapiens) (P10242 whole entry, looked up): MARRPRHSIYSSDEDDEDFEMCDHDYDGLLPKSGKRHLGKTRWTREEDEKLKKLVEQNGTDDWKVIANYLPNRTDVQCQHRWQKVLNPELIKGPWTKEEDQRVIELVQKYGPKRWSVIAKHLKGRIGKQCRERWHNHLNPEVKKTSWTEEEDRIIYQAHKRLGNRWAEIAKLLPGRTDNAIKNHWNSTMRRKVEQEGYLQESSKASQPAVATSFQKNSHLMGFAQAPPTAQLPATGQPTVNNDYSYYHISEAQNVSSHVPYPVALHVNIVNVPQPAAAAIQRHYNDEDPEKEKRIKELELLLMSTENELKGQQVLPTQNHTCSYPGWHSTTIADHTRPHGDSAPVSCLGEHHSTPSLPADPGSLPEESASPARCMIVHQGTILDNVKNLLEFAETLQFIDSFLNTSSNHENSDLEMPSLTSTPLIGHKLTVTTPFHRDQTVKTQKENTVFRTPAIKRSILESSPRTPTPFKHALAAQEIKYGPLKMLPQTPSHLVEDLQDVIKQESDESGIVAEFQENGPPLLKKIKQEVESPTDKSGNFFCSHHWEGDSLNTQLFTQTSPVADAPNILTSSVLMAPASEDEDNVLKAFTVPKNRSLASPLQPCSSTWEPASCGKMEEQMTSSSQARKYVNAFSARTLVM
Sequence of Nuclear receptor subfamily 4 group A member 2 (Homo sapiens) (P43354 whole entry, looked up, the tested form may be a part): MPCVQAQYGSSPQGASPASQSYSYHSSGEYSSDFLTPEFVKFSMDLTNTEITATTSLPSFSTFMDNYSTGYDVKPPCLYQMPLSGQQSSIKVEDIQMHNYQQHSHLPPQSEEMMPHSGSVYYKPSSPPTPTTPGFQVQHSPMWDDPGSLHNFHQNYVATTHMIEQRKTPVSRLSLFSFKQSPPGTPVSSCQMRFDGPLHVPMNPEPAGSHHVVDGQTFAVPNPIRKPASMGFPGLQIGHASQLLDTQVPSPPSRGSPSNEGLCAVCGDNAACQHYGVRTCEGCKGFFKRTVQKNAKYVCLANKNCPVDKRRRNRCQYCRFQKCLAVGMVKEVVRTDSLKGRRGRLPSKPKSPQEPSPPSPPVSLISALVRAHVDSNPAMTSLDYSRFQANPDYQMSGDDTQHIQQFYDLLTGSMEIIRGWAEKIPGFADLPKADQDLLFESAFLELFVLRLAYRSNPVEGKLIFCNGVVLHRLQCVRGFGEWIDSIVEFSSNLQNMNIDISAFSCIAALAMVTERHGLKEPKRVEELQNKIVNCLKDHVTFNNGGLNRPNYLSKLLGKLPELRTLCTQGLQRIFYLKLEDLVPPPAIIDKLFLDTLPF

System in one assay: not listed separately
The experiment in a line: ATG_M_32_TRANS: Attagene TRANS-FACTORIAL HepG2 Assay for M32 Transcription Factor (Internal Marker) (AID 2282984; active = hit-call score of the fitted dose curve at least 0.9, where 1 is the maximum;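 also: transcript level of a background control reporter unit measured by RT-PCR and capillary electrophoresis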). Conditions: HepG2 Attagene TRANS M32 internal marker reporter. In a few lines:
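Fluorescence-detected mRNA induction, HepG2 liver cells, 24 h after dosing. Multiple GAL4-UAS reporter units introduced by transient transfection; background-control endpoint analysed for gain of signal against DMSO.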
Regarding `Cc1cc(C)cc(C)c1`, the outcome was inactive.
Regarding `CC(C)N(C(=O)CCl)c1ccccc1`, the compound was classed as inactive.
Still for that read-out and setting: then `BrCC(Br)c1ccccc1` (stereo not given), with “inactive”; and `CCOC(=O)CCN(SN(C)C(=O)Oc1cccc2c1OC(C)(C)C2)C(C)C`, with “inactive”.
As to `CCCCOC(=O)COC(=O)c1ccccc1C(=O)OCCCC`, the compound was called inactive.
`CC(C)[N+](=O)[O-]`: the call was inactive.
Same read-out and setting: with `CCN(CC)C(=O)C(Cl)=C(C)OP(=O)(OC)OC` the entry was “inactive”; with `ClCc1ccccc1Cl`, “inactive”; with `CCCCCCCCBr`, “inactive”.
On the same count and under the same terms, then `O=C1C=CC(=O)c2ccccc21`, with “inactive”; and `COc1nn(C(=O)NS(=O)(=O)c2ccccc2OC(F)(F)F)c(=O)n1C`, with “inactive”; and `N#Cc1ccc(Cl)cc1`, with “inactive”.
As for `O=[N+]([O-])c1ccc(Cl)c([N+](=O)[O-])c1`, the call was inactive.
On the same count and under the same terms, with `O=C(O)COc1cc(Cl)c(Cl)cc1Cl` the entry was “inactive”; with `CN(C)[C@@H]1C(=O)C(C(N)=O)=C(O)[C@@]2(O)C(=O)C3=C(O)c4c(O)ccc(Cl)c4[C@@](C)(O)[C@H]3C[C@@H]12`, “inactive”.
On the same count and under the same terms, with `CN(N=O)C(N)=O` the entry was “inactive”.
In the case of `OC[C@@H](O)[C@H]1O[C@@H]2O[C@H](C(Cl)(Cl)Cl)O[C@@H]2[C@H]1O`, the compound was classed as inactive.
The same measure, in the same setting: with `CCCCCCCCCCCCCCC(Br)C(=O)O` (stereo not given) the entry was “inactive”; with `OC[P+](CO)(CO)CO`, “inactive”; with `C=CCOC(N)=O`, “inactive”.
`O=CCCl`: the outcome was inactive.
On the same count and under the same terms, with `CCC(C)(C#N)N=NC(C)(C#N)CC` (stereo not given) the entry was “inactive”.

In a further assay the target is Nuclear receptor subfamily 4 group A member 2 (Homo sapiens) (UniProt P43354). The experiment in a line: ATG_NURR1_TRANS: Attagene TRANS-FACTORIAL HepG2 Assay for human Nuclear Receptor Related Protein 1 (NURR1) (AID 2282985; active = hit-call score of the fitted dose curve at least 0.9, where 1 is the maximum). Conditions: HepG2 Attagene TRANS reporter, mRNA readout. In a few lines:
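Chimeric NR-Gal4 proteins were expressed in human HepG2 cells bearing GAL4-UAS reporter units, and induced reporter mRNA was quantified 24 h post-dosing by RT-PCR and capillary electrophoresis.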
As for `CC(C)N(C(=O)CCl)c1ccccc1`, the AC50 is 149 µM (active).
As for `BrCC(Br)c1ccccc1` (stereo not given), the call was inactive.
In the case of `CCOC(=O)CCN(SN(C)C(=O)Oc1cccc2c1OC(C)(C)C2)C(C)C`, the AC50 was 157 µM (active).
As to `CCCCOC(=O)COC(=O)c1ccccc1C(=O)OCCCC`, the compound was called inactive.
As for `CCN(CC)C(=O)C(Cl)=C(C)OP(=O)(OC)OC`, the result was inactive.
`O=C(O)CC(O)(CC(=O)O)C(=O)O`: the AC50 is 6.74 µM (active).
As for `ClCc1ccccc1Cl`, the outcome was inactive.
Same read-out and setting: then `CCCCCCCCBr`, with “inactive”; and `N#Cc1ccc(Cl)cc1`, with “inactive”.
As to `C=CC(Cl)CCl` (stereo not given), the outcome was inactive.
Same read-out and setting: with `CN(C)[C@@H]1C(=O)C(C(N)=O)=C(O)[C@@]2(O)C(=O)C3=C(O)c4c(O)ccc(Cl)c4[C@@](C)(O)[C@H]3C[C@@H]12` the entry was “inactive”; with `CN(N=O)C(N)=O`, “inactive”.
Still for that read-out and setting: with `OC[C@@H](O)[C@H]1O[C@@H]2O[C@H](C(Cl)(Cl)Cl)O[C@@H]2[C@H]1O` the entry was “inactive”.
Regarding `CCCCCCCCCCCCCCC(Br)C(=O)O` (stereo not given), the AC50 was 26.4 µM (active).
`OC[P+](CO)(CO)CO`: the result was inactive.
With `O=CCCl`, the call was inactive.
Still for that read-out and setting: with `CCOC(=O)CC(=O)CCl` the entry was “inactive”; with `CCC(C)(C#N)N=NC(C)(C#N)CC` (stereo not given), “inactive”; with `N#CCC#N`, “inactive”.

Another assay deals with Transcriptional activator Myb (Homo sapiens) (UniProt P10242). The experiment in a line: ATG_Myb_CIS: Attagene CIS-FACTORIAL HepG2 Assay for human Myeloblastosis (Myb) Proto-Oncogene Transcription Factor (AID 2282986). Conditions: HepG2 Attagene CIS-FACTORIAL Myb reporter transcription; actives raise or lower the signal. The essentials:
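Steps: transfect HepG2 with cis-regulated reporter units; dose with chemical for 24 h; isolate RNA, reverse-transcribe, PCR-amplify and FAM-label reporter sequences; digest with HpaI; resolve by capillary electrophoresis. Activity fitted in both directions relative to DMSO.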
As for `Cc1cc(C)cc(C)c1`, the result was inactive.
Turning to `CC(C)N(C(=O)CCl)c1ccccc1`, the half-maximal activity concentration (AC50) is 8.16 µM (active).
Consider `BrCC(Br)c1ccccc1` (stereo not given), for which the compound was called inactive.
Same read-out and setting: with `CCOC(=O)CCN(SN(C)C(=O)Oc1cccc2c1OC(C)(C)C2)C(C)C` the entry was “inactive”.
As for `CCCCOC(=O)COC(=O)c1ccccc1C(=O)OCCCC`, the compound was classed as inactive.
On to `Clc1cccc(Cl)c1Cl`, for which the outcome was inactive.
On the same count and under the same terms, with `CC(C)[N+](=O)[O-]` the entry was “inactive”.
Still for that read-out and setting: with `Cc1cc(SCc2sc(-c3ccc(C(F)(F)F)c(F)c3)nc2C)ccc1OCC(=O)O` the entry was “inactive”; with `O=C(CBr)c1ccc(O)cc1`, “inactive”.
Regarding `CCOP(=S)(OCC)O/N=C(\C#N)c1ccccc1`, the outcome was inactive.
The same measure, in the same setting: then `CCN(CC)C(=O)C(Cl)=C(C)OP(=O)(OC)OC`, with “inactive”; and `O=C(O)CC(O)(CC(=O)O)C(=O)O`, with “inactive”; and `ClCc1ccccc1Cl`, with “inactive”.
Consider `CCCCCCCCBr`, for which the outcome was inactive.
For `N#Cc1ccccc1Cl`, the outcome was inactive.
For the compound `O=C1C=CC(=O)c2ccccc21`, the call was inactive.
With `COc1nn(C(=O)NS(=O)(=O)c2ccccc2OC(F)(F)F)c(=O)n1C`, the compound was called inactive.
Regarding `N#Cc1ccc(Cl)cc1`, the result was inactive.
Same read-out and setting: with `NNCCO` the entry was “inactive”.
Regarding `O=[N+]([O-])c1ccc(Cl)c([N+](=O)[O-])c1`, the result was inactive.
Regarding `C=CC(Cl)CCl` (stereo not given), the call was inactive.
Same read-out and setting: then `O=C(O)COc1cc(Cl)c(Cl)cc1Cl`, with “inactive”; and `C[C@H]1C(=O)O[C@@H]2CCN3CC=C(COC(=O)[C@](C)(O)[C@]1(C)O)[C@H]23`, with “inactive”.
Still for that read-out and setting: with `CN(C)[C@@H]1C(=O)C(C(N)=O)=C(O)[C@@]2(O)C(=O)C3=C(O)c4c(O)ccc(Cl)c4[C@@](C)(O)[C@H]3C[C@@H]12` the entry was “inactive”; with `CN(N=O)C(N)=O`, “inactive”.
On the same count and under the same terms, with `OC[C@@H](O)[C@H]1O[C@@H]2O[C@H](C(Cl)(Cl)Cl)O[C@@H]2[C@H]1O` the entry was “inactive”; with `OCCCCO`, “inactive”.
For the compound `CCCCCCCCCCCCCCC(Br)C(=O)O` (stereo not given), the concentration at half-maximal activity (AC50) is 163 µM (active).
With `OC[P+](CO)(CO)CO`, the result was inactive.
With `C=CCOC(N)=O`, the compound was classed as inactive.
The same measure, in the same setting: then `O=CCCl`, with “inactive”; and `N#CS`, with “inactive”; and `CCOC(=O)CC(=O)CCl`, with “inactive”.
On the same count and under the same terms, with `CCC(C)(C#N)N=NC(C)(C#N)CC` (stereo not given) the entry was “inactive”; with `CC(C)C(C)(N)C#N` (stereo not given), “inactive”; with `CCC[CH2][Sn]([CH2]CCC)([CH2]CCC)[CH2]CCC`, “inactive”.
Still for that read-out and setting: then `N#CCC#N`, with “inactive”.
For the compound `FC(F)OCC(F)(F)C(F)(F)F`, the compound was classed as inactive.
On the same count and under the same terms, then `C[As+](C)(C)CC(=O)[O-]`, with “inactive”.
